# Measured values from PubChem BioAssay (NCI).
# The panel holds about 79,000 compounds, 15% with a hit somewhere; the sample as a whole holds those more often. Calls of active or inactive are those of the source. Rule as the data show it: active = growth inhibition above about 70%; inactive = the rest.
# Assay: NCI Yeast Anticancer Drug Screen. Data for the mlh1 rad18 strain (AID 175)
# Details: S. cerevisiae mlh1 rad18 strain growth inhibition; at 50.0 µM; hits give high values
# How it was run: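 Yeast w/ defined DNA-repair lesions; compound exposure; growth vs vehicle controls → % inhibition.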
row,Compound,growth inhibition
1,CN(C)CCNS(=O)(=O)N(C)C,8.45% (inactive)
2,CC12CCC(C/C1=N\O)C2(C)CBr (stereo not given),5.1% (inactive)
3,CCC(C)C(NN)C(=O)O (stereo not given),-37.3% (inactive)
4,O=C(O)Cc1c(-c2ccccc2)nc(=S)[nH]c1-c1[nH]c(=S)nc(-c2ccccc2)c1CC(=O)O,2.25% (inactive)
5,O=c1c([OH2+])c(-c2ccc(O)cc2[O-])oc2cc(O)cc([O-])c12.O=c1c([OH2+])c(-c2ccc(O)cc2[O-])oc2cc(O)cc([O-])c12.[Ti+4],10.2% (inactive)
6,Cc1ccc([N+](=O)[O-])cc1NC(=O)COc1ccc(Cl)cc1Cl,1.15% (inactive)
7,COc1ccc(/C=N/Nc2nc(C)c(C)s2)cc1,55.8% (inactive)
8,CC1=CC(=O)C(CCC#N)C(C)(C)C1 (stereo not given),-0.4% (inactive)
9,NNC(=O)CC(N)C(=O)O (stereo not given),2% (inactive)
10,CCCCN(CCCC)C(=O)OCC,14.5% (inactive)
11,COc1cc(C=O)ccc1OC(=O)Nc1cccc(Cl)c1C,17.8% (inactive)
12,O=C(c1cccc([N+](=O)[O-])c1)c1cccs1,-4.05% (inactive)
13,Cc1ccc(S(=O)(=O)Oc2ccccc2C(=O)O)cc1,-13.5% (inactive)
14,CC(C)C1CC(C)(C)C2CC3OC(C(C)C)CC(C)(C)C3CC2O1 (stereo not given),1.35% (inactive)
15,O=C(/C=C/c1ccc(O)cc1)c1ccc(Cl)cc1,-16.4% (inactive)
16,CCOC(=O)NC(=S)Nc1ccn(C)c1,46.6% (inactive)
17,COC(=O)c1c2c(cc3c1CCC3)CCC2,-20.2% (inactive)
18,Cc1ccnc(NCc2ccccn2)c1,-1.5% (inactive)
19,Cc1cc(O)cc2oc(=O)ccc12,-15.2% (inactive)
20,CCOC(=O)c1c2ccc(/C=C/c3ccccn3)ccc-2c(C(=O)OCC)c1N,-3.1% (inactive)

row,Compound,growth inhibition
1,CC[C@H]1CN(C)[C@H]2Cc3c([nH]c4ccccc34)C(=O)C[C@H]1C2C(=O)OC (stereo not given in full),-35.9% (inactive)
2,CC1=Nc2ccccc2NC2(C1)C(C1COC(C)(C)O1)OC1OC(C)(C)OC12 (stereo not given),17.9% (inactive)
3,CCOC(=O)c1nc2ccc(C(F)(F)F)cc2nc1Nc1cc(OC)c(OC)c(OC)c1,-11.1% (inactive)
4,Cc1cc(OCCOC(=O)Nc2ccccc2C(F)(F)F)cc(C)c1Cl,10.8% (inactive)
5,COC(=O)NC1(NC(=O)OC)NC(=O)c2cc(OC)c(OC)cc2N1,5.75% (inactive)
6,CC1=Nc2ccccc2S/C1=C(/C)NN,0.9% (inactive)
7,O=C(O)/C=C\C(=O)Nc1ccc(S(=O)(=O)Nc2nccs2)cc1,-10.1% (inactive)
8,COC(=O)c1ccc(C(=O)c2ccccc2)cc1,7.7% (inactive)
9,CS(=O)(=O)Nc1cccc(C(=O)NN)c1,14.4% (inactive)
10,CCOP(=O)(OCC)C(C)(CC)NC1=NC(C(F)(F)F)(C(F)(F)F)NC(=O)N1 (stereo not given),-0.15% (inactive)
11,NC1=NN(c2c(Cl)cc(Cl)cc2Cl)C(=O)C1,39.6% (inactive)
12,CCCCNC(=S)N(CCCC)CCCC,13.1% (inactive)
13,COc1ccc(CCCN2c3ccccc3Sc3ccccc32)cc1,-5.7% (inactive)
14,C=CC(C)(C)C1=CC(=O)C(OC)=CC1=O,-6.65% (inactive)
15,O=c1[nH]nc(-c2ccccc2)c2c1[nH]c1ccccc12,-12.1% (inactive)
16,CC1=CNNc2ccccc21,5.1% (inactive)
17,S=C1Cc2c(-c3ccc(Br)cc3)cc(-c3ccccc3)nc2-c2ccccc2N1,23.2% (inactive)
18,O=c1[nH]c(=O)c2nccnc2[nH]1,5.1% (inactive)
19,CC1CN(C(=O)OCC23COC4(C)CCC(C)(OC2)N34)CC(C)O1 (stereo not given),5.75% (inactive)
20,O=C(Nc1nncs1)c1ccncc1,-46.1% (inactive)
